Assay results reported in ChEMBL document CHEMBL3433997, “St. Jude Leishmania screening dataset” (2016).

How the values were obtained:
Type in all cases: functional
[1] = biological target: Solute carrier family 2, facilitated glucose transporter member 1 (Homo sapiens) (UniProt P11166); experiment: ST_JUDE_LEISH: Cytotoxicity at 2uM final concentration against transgenic Leishmania Mexicana promastigotes LmGLUT1 that are glucose transport deficient and complemented with the human glucose transporter GLUT1. Activity is measured by DNA content using SYBR green in vitro
[2] = biological target: Hexose transporter 1 (Plasmodium falciparum) (UniProt O97467); experiment: ST_JUDE_LEISH: Cytotoxicity at 2uM final concentration against transgenic Leishmania Mexicana promastigotes LmPfHT that are glucose transport deficient and complemented with the Plasmodium falciparum hexose transporter. Activity is measured by DNA content using SYBR green in vitro
[3] = biological target: Glucose transporter (Leishmania mexicana) (UniProt O61059); experiment: ST_JUDE_LEISH: Cytotoxicity at 2uM final concentration against transgenic Leishmania Mexicana promastigotes LmGT2 that are glucose transport deficient and complemented with the L. Mexicana glucose transporter 2. Activity is measured by DNA content using SYBR green in vitro

Chain of Solute carrier family 2, facilitated glucose transporter member 1 (Homo sapiens) (P11166 whole entry): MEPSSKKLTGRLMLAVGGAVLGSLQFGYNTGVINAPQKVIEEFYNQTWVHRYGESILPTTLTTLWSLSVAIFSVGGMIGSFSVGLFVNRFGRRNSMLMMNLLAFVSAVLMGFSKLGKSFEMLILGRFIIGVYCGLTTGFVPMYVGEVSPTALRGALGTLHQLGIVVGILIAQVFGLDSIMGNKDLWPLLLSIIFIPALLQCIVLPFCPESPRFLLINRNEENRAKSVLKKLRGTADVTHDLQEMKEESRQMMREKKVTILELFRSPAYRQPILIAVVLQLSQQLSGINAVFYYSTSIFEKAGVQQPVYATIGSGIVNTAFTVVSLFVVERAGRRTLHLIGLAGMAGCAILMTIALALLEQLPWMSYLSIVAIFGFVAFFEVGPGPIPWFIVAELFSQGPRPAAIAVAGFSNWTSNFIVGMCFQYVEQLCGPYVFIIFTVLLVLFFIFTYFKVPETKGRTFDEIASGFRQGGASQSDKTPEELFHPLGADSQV

SMILES | inhibition [1] [%] | inhibition [2] [%] | inhibition [3] [%]
Cc1cc(-c2cccc(CNC3CCN(C)CC3)c2)ccc1S(=O)(=O)NC1CCC1 | 2.28 | 1.62 | 0.45
O=C(/C=C/c1cccc(Cl)c1)N1CCC(C(O)CN2CCC3(CC2)CN(C(=O)/C=C/c2cccc(Cl)c2)c2ccccc23)CC1 (configuration not stated) | 0.54 | 1.87 | 0.82
COc1ccc(NC(=O)/C=C/c2ccc(Cl)c(C(F)(F)F)c2)cc1OCCN(C(C)C)C(C)C | 11.7 | 8.04 | 5.51
Cc1ccc(C)c(Cn2c(N3CCC(C(=O)NCc4cccs4)CC3)nc3ccccc32)c1 | 3.18 | 4.2 | -0.43
CN1CCN(c2cc(NC(=O)c3ccc(-c4ccc(C#N)cc4)cc3)ccc2Cl)CC1 | 0.4 | -0.14 | 0.17
O=C(c1ccc(F)c(F)c1)N1CCOC(CCN2CCC(c3ccccc3)CC2)(c2ccc(Cl)c(Cl)c2)C1 (configuration not stated) | 4.15 | 2.12 | 3.63
COc1c(Br)cc(Br)cc1C(C)=O | 3.62 | 3.58 | -0.79
COc1cc(NCC(CN)Cc2ccc3c(c2)OCO3)nc2ccccc12 (configuration not stated) | 4.7 | 3.95 | 5.88
O=C(NC1CCN(c2ccc(F)cc2[N+](=O)[O-])CC1)c1cccs1 | 4.31 | 3.82 | 2.71
COc1cc(NC(=O)c2sc(-c3ccc(Cl)cc3)cc2NC(=O)c2ccncc2)ccc1OCCN1CCCC1 | 7.57 | 3.54 | 0.97
CC1CN(c2ccc(NC(=O)c3cccs3)cc2)CCN1Cc1cccc(F)c1 (configuration not stated) | -0.49 | -0.85 | 3.41
NCC1CCCN1Cc1cccc(-c2ccc(-c3nc4cc(C(F)(F)F)ccc4[nH]3)cc2)c1 (configuration not stated) | 0.06 | 0.65 | -0.43
CCNC(=O)Nc1ccc(N(C)c2ccnc(NC3CC3)n2)cc1 | 5.12 | 3.87 | 5.35
CCN(CC)c1ccc(C(c2ccc(N(CC)CC)cc2)c2cccc([N+](=O)[O-])c2)cc1 | 15.2 | 13.8 | 11.1
